Measured values reported in PubChem BioAssay AID1053183 (Broad Institute, 2014).
Results with a measured potency or affinity are listed apart. The source made the active and inactive calls.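 Rule for the calls: active = cytotoxic compounds with fitted half-maximal concentration at most double the highest valid dose; inconclusive = flat curve with moderate signal loss, or unreliable fit; inactive = the rest.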

Experiment: cytotoxicity in HepG2 cells, dose response, cytotoxicity control, cell-based, cherry-picked samples (AID 1053183)
Details: HepG2 viability, CellTiter-Glo ATP luminescence, 72 h; series mostly up to 26 µM

| SMILES | outcome |
| --- | --- |
| C/C=C/c1ccc([C@H]2[C@@H](CO)N3C(=O)CN(Cc4ccc(F)cc4)C[C@@H]23)cc1 | inactive |
| CNC[C@@H]1Oc2cc(C#Cc3ccccc3OC)ccc2S(=O)(=O)N([C@H](C)CO)C[C@H]1C | inactive |
| C[C@@H]1CN([C@@H](C)CO)C(=O)Cc2cc(NC(=O)C3CCCCC3)ccc2O[C@@H]1CN(C)Cc1ccc(Cl)c(Cl)c1 | inactive |
| CN(C)C(=O)c1cccc(-c2ccc(C3[C@@H]4CN(Cc5ccccc5F)C[C@H]3N4)cc2)c1 (stereo partly drawn) | inactive |
| COc1cccc(-c2cccc(-c3nc(C(=O)Nc4ccc(-c5ccccc5)cc4)cc4c3[C@@H](CCO)N(S(=O)C(C)(C)C)C4)c2)c1 (stereo partly drawn) | inactive |
| CO[C@@H](CN(C)Cc1cc(F)ccc1F)[C@@H](C)CN(C(=O)Nc1ccc(C(F)(F)F)cc1)[C@H](C)CO | inactive |
| COc1ccc2c3c(n(C)c2c1)[C@@H](CO)N(CC1CC1)CC31CN(C(=O)c2ccc3c(c2)OCO3)C1 | inactive |
| C[C@H](CO)N1C[C@H](C)[C@@H](CN(C)Cc2ccccc2)Oc2c(NC(=O)Cc3cn(C)c4ccccc34)cccc2C1=O | inactive |
